Results filed as inconclusive are left out. Calls of active or inactive are those of the source. Unless noted, the call rests on the fitted dose curve; in most records, active means well fitted curve in the direction sought with a large enough effect; inconclusive means small, poorly fitted or top-dose-only effect, or another doubt; inactive means no such curve, though single readings can be large; an effect the other way counts as inactive or inconclusive.
Assays:
[1] = biological target: Cytochrome P450 1A2 (Homo sapiens) (UniProt P05177); assay: p450-cyp1a2 (AID 410; calls by dose curve; further: potency means the concentration at half of the fitted maximal effect)
How it was run: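 Inhibition was calculated relative to 57 uM furafylline (full inhibition). The reaction used human CYP1A2 at 20nM with Luciferin-ME at its Km, 100uM, driven by an NADPH-regenerating system for 60 min at room temperature.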

[2] = biological target: Glucocorticoid receptor (Homo sapiens) (UniProt P04150); assay: GR-GFP Redistribution (AID 450;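 active means compounds whose dose series gives a full or clear partial fitted curve of increased nuclear translocation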; further: potency means the concentration at half of the fitted maximal effect); settings: U2OS GR-GFP nuclear translocation, laser cytometry, 2 h
[3] = biological target: Glucocorticoid receptor (Homo sapiens) (UniProt P04150); assay: GR-EFC Redistribution (AID 451; calls by dose curve; further: potency means the concentration at half of the fitted maximal effect); settings: CHO-K1 GR-EFC translocation, beta-gal luminescence, 2 h
How it was run: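 CHO-K1 cells stably expressing nuclear-localized β-gal enzyme acceptor and GR fused C-terminally to the enzyme donor fragment; ligand-driven nuclear translocation restores β-gal by complementation. Compounds titrated up to 46 uM final, 2 h at 37 °C; luminescence read.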

[4] = biological target: Mitogen-activated protein kinase 10 (Mus musculus) (UniProt Q61831); assay: JNK3 AlphaScreen Assay (AID 530; active means well fitted curve in either direction with a large enough effect, not every such curve was filed as active;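 further: kinase came from lysate of stimulated human HepG2 cells; signal reports phosphorylation of biotinylated GST-cJun 1-79 at Ser73 with 10 µM ATP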)
How it was run: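 JNK3 came from HepG2 lysates pre-activated with IL-1beta and TNF-alpha and phosphorylated biotinylated GST-cJun (1-79) at 10 uM ATP, pH 7.6, room temperature. Compounds were titrated. AlphaScreen signal used anti-phospho-cJun (Ser73) antibody.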

[5] = biological target: Guanine nucleotide-binding protein G(i) subunit alpha-1 (Homo sapiens) (UniProt P63096); assay: qHTS Assay for Inhibitors of RGS12 GoLoco Motif Activity (Green Fluorophore) (AID 879);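 further: negative values mean loss of peptide binding seen as reduced polarization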
How it was run: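 Fluorescence polarization assay: 50 nM Gαi1 with 10 nM FITC-labeled RGS12 GoLoco peptide in 10 mM Tris pH 7.5, 150 mM NaCl, 0.1 mM GDP, 0.05% NP40, 10 min at room temperature with compound.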

[6] = qHTS Assay for Identification of Small Molecule Agonists for Thrombopoietin (TPO) Signaling Pathway (AID 917)
How it was run: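 Murine Ba/F3 cells expressing human TPO receptor and GPIIb-promoter luciferase, IL-3-starved overnight, given compound plus TPO at 26 pM (EC50). After 24 h at 37 C, 5% CO2, luminescence read.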

[7] = biological target: Muscarinic acetylcholine receptor M1 (Rattus norvegicus) (UniProt P08482); assay: qHTS Assay for Antagonists of Acetylcholine Muscarinic M1 Receptor: Measurement of IP-One Response (AID 944); further: nearly all actives have a fitted effect of over 75% in size
How it was run: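 Steps: plate transfected CHO-M1 cells overnight; add test compound, 10 min; add carbachol (200 nM, EC80) in stimulation buffer with LiCl; incubate 30 min; add labelled IP1 tracer and anti-IP1 antibody in lysis buffer; read HTRF after 10 min.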

[8] = biological target: Pyruvate kinase (Leishmania mexicana) (UniProt Q27686); assay: qHTS Validation Assay for Inhibitors of Leishmania Mexicana Pyruvate Kinase (AID 945)
How it was run: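 Read-out: luminescence from PKLight stop/detection reagent, data normalized to DMSO. Reaction: 0.2 nM E451W LmPYK, 0.5 mM PEP, 0.1 mM ADP, pH 7.2, 1 h room temperature.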

[9] = biological target: Pyruvate kinase PKM (Homo sapiens) (UniProt P14618); assay: qHTS Assay for Activators of Human Muscle Pyruvate Kinase (AID 954; active means well fitted curve in the direction sought with a large enough effect, not every such curve was filed as active)
How it was run: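 Reaction: 0.1 nM purified PKM2 with 0.5 mM phosphoenolpyruvate and 0.1 mM ADP, room temperature, 1 h. Readout: luciferase-based ATP luminescence after stop reagent. Activators judged against a 0.3 nM enzyme column.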

[10] = biological target: Alpha-galactosidase A (Homo sapiens) (UniProt P06280); assay: Counterscreen for Glucocerebrosidase Inhibitors: qHTS Assay for Human alpha-Galactosidase at pH 4.5 (AID 992)
How it was run: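 Concentration-response curves (0.7 nM to 77 uM final) were modeled with the Hill equation to give AC50. Reactions: 2 nM enzyme, 80 uM fluorogenic alpha-galactoside, pH 4.5 citric acid buffer, 20 min, room temperature.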

[11] = biological target: alpha-glucosidase (Oryza sativa, rice) (UniProt Q653V4); assay: Counterscreen for Glucocerebrosidase Inhibitors: qHTS Assay for Rice alpha-Glucosidase at pH 5.0 (AID 997)
How it was run: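 Rice alpha-glucosidase (4 nM final) with 400 uM 4-methylumbelliferyl-alpha-D-glucopyranoside in citrate buffer pH 5.0, 20 min at room temperature, stopped at pH 10; fluorescence 365/440 nm, compounds 0.7 nM–77 uM, AC50 from Hill fits.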

[12] = Cytometric Cell-Based qHTS for Inhibitors of the mTORC1 Signaling Pathway in MEF (Tsc2-/-, p53-/-) Cells (AID 2660);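 further: percent of cells above a phospho-rpS6 to PI ratio cutoff in each well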
How it was run: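 Cells are plated, treated with compound for 24 hrs at 37 degree Celsius, then fixed, blocked and immunostained for phospho-rpS6 Ser235/236. Propidium iodide counterstain follows. Per-well % positive cells is derived from the PI-normalized phospho-S6 signal.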

[13] = High Content Imaging Cell-Based qHTS for Inhibitors of the mTORC1 Signaling Pathway in MEF (Tsc2-/-, p53-/-) Cells (AID 2666); settings: at 38.3 µM (top of the series);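 further: percent of cells scored positive for phospho-rpS6 Ser235/236 immunostaining by imaging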
How it was run: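 Read-out: % positive cells per well, with thresholds from highest- and lowest-signal wells, based on phospho-rpS6 (Ser235/236) intensity normalized to Hoechst nuclear stain. Cells: Tsc2-/-, p53-/- MEFs carrying empty vector; compound 24 hrs, 37 degree Celsius.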

[14] = High Content Imaging Cell-Based qHTS for Inhibitors of the mTORC1 Signaling Pathway in MEF Cells (AID 2667);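 further: Tsc2-/- p53-/- MEFs stably re-expressing wild-type Tsc2 exposed 24 h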
How it was run: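 MEF (Tsc2-/-, p53-/-, WT Tsc2 re-expressed); cpd 24 h, 37 °C; PFA fix; Alexa-488 anti-p-rpS6 Ser235/236, PI, Hoechst; IN Cell imaging; Hoechst/Alexa-488 intensity ratio; % active cells, thresholds set from rapamycin and DMSO wells.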

[15] = Cytometry Cell-Based qHTS for Inhibitors of the mTORC1 Signaling Pathway in MEF cells (AID 2668);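 further: Tsc2-/- p53-/- mouse embryonic fibroblasts stably re-expressing wild-type Tsc2; percent cells positive for phospho-rpS6 Ser235/236 relative to propidium iodide stain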
How it was run: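 MEFs (Tsc2-/-, p53-/- stably expressing WT Tsc2) treated 24 h at 37 degree Celsius, fixed, stained with Alexa-488 anti-phospho-rpS6 Ser235/236 and propidium iodide; Acumen laser scanning. Reported as % positive cells, phospho-S6 normalized to PI.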

[16] = biological target: Ubiquitin carboxyl-terminal hydrolase 2 (Homo sapiens) (UniProt O75604); assay: qHTS Validation Assay for Inhibitors of Ubiquitin-specific Protease USP2a Using CHOP2 as the Reporter (AID 463106)
How it was run: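 USP2 core (10nM final) was preincubated with compound for 30min at RT in 20mM Tris-HCl pH 8.0, 2mM CaCl2, 2mM beta-mercaptoethanol, 0.05% CHAPS. Ub-CHOP2 and reporter substrate (25nM each) were added, and fluorescence (Ex 485/Em 531nm) was read after 60min.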

[17] = biological target: DNA polymerase III PolC-type (Bacillus subtilis (strain 168)) (UniProt P13267); assay: qHTS Validation Assay for the Inhibitors of DNA Replication in Gram-Positive Bacteria (AID 485295);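 further: PicoGreen fluorescence of double-stranded DNA made on primed circular M13 template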
How it was run: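 Reconstituted B. subtilis Pol III holoenzyme (PolC, beta clamp, SSB, primase) preincubated with compound, then M13Gori single-stranded circular template with dNTPs/NTPs added; room temperature reaction. Stopped with EDTA/PicoGreen; dsDNA fluorescence read, EDTA as full-inhibition control.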

[18] = biological target: Tumor susceptibility gene 101 protein (Homo sapiens) (UniProt Q99816); assay: qHTS Validation Assay for Iinhibitors of HIV-1 Budding by Blocking the Interaction of PTAP/TSG101 (AID 485342; calls by dose curve)
How it was run: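 Tsg101 binding domain (10 uM) with FITC-labeled PTAP peptide (50 nM) in HEPES pH 7.5 buffer, 20 min at r.t. with compounds. Binding measured by fluorescence polarization.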

[19] = biological target: Beta-2 adrenergic receptor (Homo sapiens) (UniProt P07550); assay: qHTS validation assay of beta-arrestin-biased ligands of beta2-adrenergic receptor (AID 485366)
How it was run: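 Values derive from curve-fitted %Activity of a luminescent beta-arrestin recruitment reporter; compounds tested up to 46 microM on Tango cells for 18 hr at 37 degrees C, 5% CO2.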

Measured: Potency

Glucocorticoid receptor (Homo sapiens), sequence (P04150 whole entry, looked up, the tested form may be a part): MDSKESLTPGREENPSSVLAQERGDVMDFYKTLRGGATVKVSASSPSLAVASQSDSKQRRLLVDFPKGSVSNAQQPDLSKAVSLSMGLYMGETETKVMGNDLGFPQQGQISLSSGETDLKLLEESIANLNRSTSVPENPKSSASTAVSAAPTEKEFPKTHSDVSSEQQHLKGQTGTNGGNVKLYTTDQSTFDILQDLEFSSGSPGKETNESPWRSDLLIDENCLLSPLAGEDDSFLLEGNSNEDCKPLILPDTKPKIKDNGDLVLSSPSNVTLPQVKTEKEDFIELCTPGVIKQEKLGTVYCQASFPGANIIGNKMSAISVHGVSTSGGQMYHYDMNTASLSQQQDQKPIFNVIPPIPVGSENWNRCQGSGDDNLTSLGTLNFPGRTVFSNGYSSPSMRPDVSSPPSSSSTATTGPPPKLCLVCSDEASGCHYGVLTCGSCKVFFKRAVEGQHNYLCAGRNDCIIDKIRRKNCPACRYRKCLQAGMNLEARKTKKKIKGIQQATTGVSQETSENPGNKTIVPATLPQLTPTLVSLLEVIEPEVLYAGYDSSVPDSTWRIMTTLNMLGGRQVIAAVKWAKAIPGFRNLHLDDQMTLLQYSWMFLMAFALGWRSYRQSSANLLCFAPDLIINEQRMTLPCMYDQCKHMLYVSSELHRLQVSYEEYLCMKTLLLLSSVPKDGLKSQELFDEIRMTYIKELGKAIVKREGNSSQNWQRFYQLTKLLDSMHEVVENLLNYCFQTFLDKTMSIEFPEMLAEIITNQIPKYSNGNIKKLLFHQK
Muscarinic acetylcholine receptor M1 (Rattus norvegicus), sequence (P08482 whole entry, looked up): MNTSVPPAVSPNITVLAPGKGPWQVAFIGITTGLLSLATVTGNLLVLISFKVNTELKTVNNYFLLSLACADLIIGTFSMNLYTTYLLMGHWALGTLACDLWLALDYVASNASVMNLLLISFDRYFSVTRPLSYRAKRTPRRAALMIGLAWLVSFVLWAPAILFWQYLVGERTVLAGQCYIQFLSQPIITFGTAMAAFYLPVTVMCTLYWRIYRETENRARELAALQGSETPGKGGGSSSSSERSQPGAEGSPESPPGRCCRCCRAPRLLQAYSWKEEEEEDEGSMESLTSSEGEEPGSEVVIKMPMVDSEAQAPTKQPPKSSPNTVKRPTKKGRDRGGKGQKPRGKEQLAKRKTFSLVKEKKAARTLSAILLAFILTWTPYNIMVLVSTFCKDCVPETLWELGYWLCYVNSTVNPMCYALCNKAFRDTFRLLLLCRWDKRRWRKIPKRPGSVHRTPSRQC
Pyruvate kinase PKM (Homo sapiens), sequence (P14618 whole entry, looked up): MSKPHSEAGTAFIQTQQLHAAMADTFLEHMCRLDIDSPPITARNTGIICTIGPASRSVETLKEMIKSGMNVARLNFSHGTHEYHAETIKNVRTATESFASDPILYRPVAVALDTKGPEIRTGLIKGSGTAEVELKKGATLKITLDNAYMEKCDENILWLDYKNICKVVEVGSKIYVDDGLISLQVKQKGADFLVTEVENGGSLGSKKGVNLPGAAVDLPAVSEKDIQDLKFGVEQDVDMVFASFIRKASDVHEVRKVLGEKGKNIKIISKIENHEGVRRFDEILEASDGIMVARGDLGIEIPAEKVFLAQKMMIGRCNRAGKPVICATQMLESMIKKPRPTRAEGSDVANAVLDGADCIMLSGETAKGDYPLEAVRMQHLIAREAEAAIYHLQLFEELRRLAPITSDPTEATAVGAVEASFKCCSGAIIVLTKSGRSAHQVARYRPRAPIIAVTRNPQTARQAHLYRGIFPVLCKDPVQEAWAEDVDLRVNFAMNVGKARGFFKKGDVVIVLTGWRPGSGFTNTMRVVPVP
Cytochrome P450 1A2 (Homo sapiens), sequence (P05177 whole entry, looked up): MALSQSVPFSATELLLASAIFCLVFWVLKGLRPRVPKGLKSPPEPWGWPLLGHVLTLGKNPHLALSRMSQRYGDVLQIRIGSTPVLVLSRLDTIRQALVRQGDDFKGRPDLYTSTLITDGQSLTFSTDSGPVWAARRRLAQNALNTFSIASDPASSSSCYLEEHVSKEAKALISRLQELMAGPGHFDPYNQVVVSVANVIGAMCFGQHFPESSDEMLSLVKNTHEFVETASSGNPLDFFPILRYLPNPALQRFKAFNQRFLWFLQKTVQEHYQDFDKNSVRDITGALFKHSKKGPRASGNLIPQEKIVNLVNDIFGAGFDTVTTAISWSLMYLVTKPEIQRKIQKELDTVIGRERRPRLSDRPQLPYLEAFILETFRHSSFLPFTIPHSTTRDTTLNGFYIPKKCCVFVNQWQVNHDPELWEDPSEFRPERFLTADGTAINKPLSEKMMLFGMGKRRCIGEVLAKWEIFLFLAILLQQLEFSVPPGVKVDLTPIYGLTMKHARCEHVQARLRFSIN
Ubiquitin carboxyl-terminal hydrolase 2 (Homo sapiens), sequence (O75604 whole entry, looked up): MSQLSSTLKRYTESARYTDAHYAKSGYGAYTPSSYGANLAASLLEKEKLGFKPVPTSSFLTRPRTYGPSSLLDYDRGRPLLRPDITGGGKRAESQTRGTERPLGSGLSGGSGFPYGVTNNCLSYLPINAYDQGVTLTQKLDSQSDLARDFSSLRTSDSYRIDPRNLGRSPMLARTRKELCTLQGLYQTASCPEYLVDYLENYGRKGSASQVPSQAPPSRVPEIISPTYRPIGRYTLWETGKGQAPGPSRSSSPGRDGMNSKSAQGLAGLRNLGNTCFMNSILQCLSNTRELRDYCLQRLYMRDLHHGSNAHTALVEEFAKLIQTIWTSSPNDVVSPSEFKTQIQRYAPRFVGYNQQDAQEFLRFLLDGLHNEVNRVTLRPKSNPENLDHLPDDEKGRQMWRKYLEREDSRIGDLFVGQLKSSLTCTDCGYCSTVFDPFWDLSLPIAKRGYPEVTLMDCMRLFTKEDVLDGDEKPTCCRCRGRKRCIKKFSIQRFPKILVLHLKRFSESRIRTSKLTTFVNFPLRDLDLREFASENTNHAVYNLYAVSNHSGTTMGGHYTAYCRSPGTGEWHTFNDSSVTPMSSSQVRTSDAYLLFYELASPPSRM
Alpha-galactosidase A (Homo sapiens), sequence (P06280 whole entry, looked up): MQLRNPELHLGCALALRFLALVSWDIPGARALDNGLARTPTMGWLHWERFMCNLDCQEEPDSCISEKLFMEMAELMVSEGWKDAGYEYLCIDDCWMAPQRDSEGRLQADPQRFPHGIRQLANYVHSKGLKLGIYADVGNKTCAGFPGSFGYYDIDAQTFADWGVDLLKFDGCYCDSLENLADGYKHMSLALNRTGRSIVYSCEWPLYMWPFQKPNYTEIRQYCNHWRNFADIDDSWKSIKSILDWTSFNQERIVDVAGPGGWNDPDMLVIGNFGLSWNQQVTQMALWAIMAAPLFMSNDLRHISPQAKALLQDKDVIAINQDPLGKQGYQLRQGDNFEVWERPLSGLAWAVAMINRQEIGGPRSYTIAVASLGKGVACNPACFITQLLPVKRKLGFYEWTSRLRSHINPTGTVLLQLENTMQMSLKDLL
Tumor susceptibility gene 101 protein (Homo sapiens), sequence (Q99816 whole entry, looked up, the tested form may be a part): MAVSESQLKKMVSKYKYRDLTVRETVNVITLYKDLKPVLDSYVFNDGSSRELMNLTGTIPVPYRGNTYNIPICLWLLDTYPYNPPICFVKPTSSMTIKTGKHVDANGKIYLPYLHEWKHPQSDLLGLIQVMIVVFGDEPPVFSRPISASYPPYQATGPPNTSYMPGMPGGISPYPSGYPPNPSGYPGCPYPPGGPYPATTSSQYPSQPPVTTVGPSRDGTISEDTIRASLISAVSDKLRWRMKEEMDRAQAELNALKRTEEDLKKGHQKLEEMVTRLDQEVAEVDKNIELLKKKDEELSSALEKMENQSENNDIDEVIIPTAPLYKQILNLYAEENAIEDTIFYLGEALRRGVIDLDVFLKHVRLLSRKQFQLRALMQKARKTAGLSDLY
Beta-2 adrenergic receptor (Homo sapiens), sequence (P07550 whole entry, looked up): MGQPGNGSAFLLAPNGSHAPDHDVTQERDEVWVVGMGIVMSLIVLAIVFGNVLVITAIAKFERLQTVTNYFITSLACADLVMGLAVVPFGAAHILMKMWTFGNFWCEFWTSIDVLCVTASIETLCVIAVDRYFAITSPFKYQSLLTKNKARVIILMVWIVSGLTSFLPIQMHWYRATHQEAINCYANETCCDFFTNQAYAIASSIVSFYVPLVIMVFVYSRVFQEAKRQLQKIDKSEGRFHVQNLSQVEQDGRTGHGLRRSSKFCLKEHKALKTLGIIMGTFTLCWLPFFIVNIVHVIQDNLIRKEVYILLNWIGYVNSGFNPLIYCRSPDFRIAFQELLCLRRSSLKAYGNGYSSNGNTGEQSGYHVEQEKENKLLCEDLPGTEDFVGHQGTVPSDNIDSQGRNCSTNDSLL
Guanine nucleotide-binding protein G(i) subunit alpha-1 (Homo sapiens), sequence (P63096 whole entry, looked up): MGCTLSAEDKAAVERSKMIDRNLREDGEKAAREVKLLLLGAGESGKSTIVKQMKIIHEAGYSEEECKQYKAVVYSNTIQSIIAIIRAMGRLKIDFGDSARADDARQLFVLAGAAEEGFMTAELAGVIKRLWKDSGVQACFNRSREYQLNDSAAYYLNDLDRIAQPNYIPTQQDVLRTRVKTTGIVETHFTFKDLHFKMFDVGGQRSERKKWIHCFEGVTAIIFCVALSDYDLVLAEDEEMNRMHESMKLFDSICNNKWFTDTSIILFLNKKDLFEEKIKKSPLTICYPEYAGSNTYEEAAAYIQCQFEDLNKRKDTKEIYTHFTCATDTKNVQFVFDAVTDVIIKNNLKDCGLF
Pyruvate kinase (Leishmania mexicana), sequence (Q27686 2-499 E452W): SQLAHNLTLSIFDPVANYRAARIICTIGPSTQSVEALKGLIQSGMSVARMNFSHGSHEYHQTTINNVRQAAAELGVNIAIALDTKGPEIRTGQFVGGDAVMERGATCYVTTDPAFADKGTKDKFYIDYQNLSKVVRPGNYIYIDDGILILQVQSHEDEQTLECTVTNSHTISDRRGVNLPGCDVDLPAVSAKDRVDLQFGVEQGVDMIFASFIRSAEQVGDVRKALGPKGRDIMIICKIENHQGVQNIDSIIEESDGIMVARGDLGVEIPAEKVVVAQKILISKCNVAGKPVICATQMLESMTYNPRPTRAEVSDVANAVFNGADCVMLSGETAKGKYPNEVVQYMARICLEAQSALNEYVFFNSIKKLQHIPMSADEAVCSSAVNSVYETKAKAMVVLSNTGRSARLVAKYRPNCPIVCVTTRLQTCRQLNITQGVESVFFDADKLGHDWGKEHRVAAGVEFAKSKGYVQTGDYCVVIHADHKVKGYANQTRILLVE

CC[C@@H](CO)Nc1nc(NCc2ccccc2)c2ncn(C(C)C)c2n1
inactive: [2] > 46 µM | [3] > 46 µM | [4] | [5] | [6] | [7] | [8] | [9] | [10] | [11] | [12] | [13] | [14] | [15] | [16] | [17] | [18] | [19]
active: [1] 12.6 µM

From PubChem BioAssay (NCATS)
